# Laboratory results: PubChem BioAssay (Tox21)
# Where “and” joins values, the source holds several entries; their conditions need not be identical. Identical values can stand only once. Values without a mark were called inactive. Results filed as inconclusive are left out. A call without a number means that no potency is given here. Calls of active or inactive are those of the source. Unless noted, the call rests on the fitted dose curve; in most records, active means well fitted curve in the direction sought with a large enough effect in the repeat runs; inconclusive means weak or mixed curves; inactive means no such curve, though single readings can be large; an effect the other way counts as inactive or inconclusive.
# How the values were obtained:
# [1] = qHTS assay to identify small molecule agonists of the androgen receptor (AR) signaling pathway in the presence of an antagonist - cell viability counter screen (AID 1259379); further: nearly all actives have a fitted effect of over 25% in size; further: potency means the concentration at half of the fitted maximal effect; on activity change, negative = cytotoxicity: series mostly up to about 92 µM
# Procedure, shortened: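 MDA-kb2 human breast carcinoma cells (stable MMTV-luciferase, AR/GR responsive) were seeded 3,000 cells/well, pre-incubated 5 hr at 37C without CO2, then given 3.0uM nilutamide and compounds at 15 concentrations for 16 hr. Viability was read by CellTiter-Fluor fluorescence.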
# [2] = qHTS assay to identify small molecule agonists of the estrogen receptor beta (ER-beta) signaling pathway - cell viability counter screen (AID 1259380); further: nearly all actives have a fitted effect of over 30% in size; further: potency means the concentration at half of the fitted maximal effect
# Procedure, shortened: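 ER-beta-UAS-bla HEK293T cells in medium with 2% charcoal-stripped FBS were preincubated 6 hr at 37C, dosed with compound in DMSO for 16 hr, then after the bla read, CellTiter-Glo was added for 30 min at room temperature; luminescence recorded.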
# [3] = qHTS assay to identify small molecule antagonists of the estrogen receptor beta (ER-beta) signaling pathway - cell viability counter screen (AID 1259382); further: nearly all actives have a fitted effect of over 55% in size; further: potency means the concentration at half of the fitted maximal effect;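 on activity change, negative = cytotoxicity: HEK293T cells carrying ER-beta-UAS-bla reporter stimulated with estradiol; series mostly up to about 92 µM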
# Procedure, shortened: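 ER-beta-UAS-bla HEK293T cells (2,000/well, 2% charcoal-stripped FBS) were pre-incubated 6 hr at 37C, then given compound plus 1nM final 17-beta-estradiol for 16 hr. Viability was read in the same wells by CellTiter-Glo luminescence after 30 min at room temperature.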
# [4] = target: Estrogen receptor (Homo sapiens) (UniProt P03372); experiment: qHTS assay to identify small molecule agonists of the estrogen receptor alpha (ER-alpha) signaling pathway in the presence of an antagonist (AID 1259383; calls by dose curve; further: top concentration of the series differs between compounds; nearly all actives have a fitted effect of over 15% in size)
# Procedure, shortened: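 VM7Luc4E2 cells (endogenous full-length ER-alpha, 4×ERE-luciferase) were precultured 5 days in phenol red-free medium with 10% charcoal-stripped FBS, given 10.0nM ICI-182,780 (final), then treated with compounds at 15 concentrations for 22hr at 37C; luminescence read with ONE-Glo.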
# [5] = qHTS assay to identify small molecule agonists or antagonists of the thyroid stimulating hormone receptor (TSHR) signaling pathway - wild type cell line counter screen (AID 1259384; calls by dose curve)
# Procedure, shortened: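 Wild-type Hek293 cells, 800/well, 18 h at 37C, then compound with Ro20-1724 for 30 min RT. cAMP by HTRF (cAMP-d2/anti-cAMP cryptate), 1 h RT, fluorescence read. 15 concentrations, triplicates.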
# [6] = target: Progesterone receptor (Homo sapiens) (UniProt P06401); experiment: qHTS assay to identify small molecule agonists of the progesterone receptor (PR) signaling pathway (AID 1346784; calls by dose curve; further: nearly all actives have a fitted effect of over 30% in size)
# Procedure, shortened: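 Cells (PR-UAS-bla HEK 293T, GripTite) were plated in assay medium containing 2% charcoal-stripped FBS and incubated 6 hr. Test compounds in DMSO were added for 16 hr at 37C. FRET substrate was then loaded for 2 hr at room temperature before fluorescence reading.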
# [7] = target: Progesterone receptor (Homo sapiens) (UniProt P06401); experiment: qHTS assay to identify small molecule antagonists of the progesterone receptor (PR) signaling pathway (AID 1346795; active means well fitted inhibition curve with a large enough effect in the signal ratio in the repeat runs, not every such curve was filed as active; the % refers to the signal ratio; further: potency means the concentration at half of the fitted maximal effect)
# Procedure, shortened: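 Antagonist mode: compounds tested against 1 nM (final) promegestone stimulation in HEK293T cells expressing PR-UAS-bla reporter, 16 hr at 37C, 5% CO2; beta-lactamase activity detected via B/G FRET substrate after 2 hr at room temperature.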
# [8] = qHTS assay to identify small molecule antagonists of the progesterone receptor (PR) signaling pathway - cell viability counter screen (AID 1346798); further: nearly all actives have a fitted effect of over 50% in size; further: potency means the concentration at half of the fitted maximal effect; on activity change, negative = cytotoxicity: series mostly up to about 92 µM
# Procedure, shortened: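 Counter screen for cytotoxicity: viability of PR-UAS-bla HEK293T cells was measured with CellTiter-Glo luminescence following 16 hr compound exposure in the presence of R5020.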
# [9] = qHTS assay to identify small molecule agonists of the progesterone receptor (PR) signaling pathway - cell viability counter screen (AID 1346799; calls by dose curve; further: nearly all actives have a fitted effect of over 45% in size)
# Procedure, shortened: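 Cells (PR-UAS-bla HEK293T) are plated at 3,000/well in 2% charcoal-stripped FBS medium, rested 6 hr, dosed and incubated 16 hr at 37C. CellTiter-Glo is then added and luminescence measured after 30 min at room temperature.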
# [10] = qHTS assay to identify small molecule antagonists of the TGF-beta/Smad signaling pathway - cell viability counter screen (AID 1346824); further: nearly all actives have a fitted effect of over 50% in size; further: potency means the concentration at half of the fitted maximal effect
# Procedure, shortened: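 SBE-bla HEK 293T cells, incubated overnight, then compound plus 0.25 ng/mL TGF-beta1 (stock added) for 5 hr at 37 C. Viability was read in the same wells by CellTiter-Glo luminescence after 30 min at room temperature.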
# [11] = qHTS assay to identify small molecule agonists of the TGF-beta/Smad signaling pathway - cell viability counter screen (AID 1346829); further: nearly all actives have a fitted effect of over 45% in size; further: potency means the concentration at half of the fitted maximal effect; on activity change, negative = cytotoxicity: top concentration of the series differs between compounds
# Procedure, shortened: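 Luminescence from CellTiter-Glo, read after a 30 min room-temperature incubation, gives cell viability of SBE-bla HEK 293T cells treated 5 hr with compounds at 37 C.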
# [12] = qHTS assay to identify small molecule agonists of the TGF-beta/Smad signaling pathway (AID 1346859; active means well fitted activation curve with a large enough effect in the signal ratio in the repeat runs, not every such curve was filed as active; the % refers to the signal ratio; further: series mostly up to about 77 µM)
# Procedure, shortened: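 Reporter line: HEK 293T with stably integrated SBE-controlled beta-lactamase. Compound exposure lasts 5 hr at 37 C and 5% CO2; substrate loading follows for 2 hr at room temperature, with emission read at 460 and 530 nm.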
# [13] = target: Thyrotropin-releasing hormone receptor (Homo sapiens) (UniProt P34981); experiment: qHTS assay to identify small molecule antagonists of the thyrotropin-releasing hormone receptor (TRHR) signaling pathway (AID 1346877; active means well fitted inhibition curve with a large enough effect in the repeat runs, not every such curve was filed as active; further: potency means the concentration at half of the fitted maximal effect; on activity, negative = inhibition: series mostly up to about 51 µM)
# Procedure, shortened: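 TRHR-expressing HEK293 cells were seeded, cultured 18 h at 37 °C, then loaded with calcium dye for 2 h. Compounds were pre-incubated 5 min at room temperature before 1 nM TRH (final) was added, and kinetic fluorescence was recorded for 3 min.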
# [14] = target: Thyrotropin-releasing hormone receptor (Homo sapiens) (UniProt P34981); experiment: qHTS assay to identify small molecule agonists of the thyrotropin-releasing hormone receptor (TRHR) signaling pathway (AID 1346891; calls by dose curve; further: series mostly up to about 58 µM)
# Procedure, shortened: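 Cells: TRHR-Hek293, seeded and incubated 18 h. Dye loading: 2 h at 37 °C. Compound added from DMSO stock by pin tool. Read-out: kinetic calcium fluorescence over 3 min.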
# [15] = Human pregnane X receptor (PXR) small molecule agonists, qHTS cell viability counter screen (AID 1346977); further: nearly all actives have a fitted effect of over 50% in size; further: potency means the concentration at half of the fitted maximal effect
# Procedure, shortened: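 Cytotoxicity counter screen run in the same wells as the PXR luciferase assay, using PXR-Luc HepG2 cells in charcoal-stripped serum medium. Viability: CellTiter-Fluor fluorescence after 24hr compound treatment.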
# [16] = qHTS assay to identify small molecule agonists of the estrogen receptor alpha (ER-alpha) signaling pathway in the presence of an antagonist - cell viability counter screen (AID 1259386);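 further: cells exposed to compounds for 22 h at 37 °C before the viability read; nearly all actives have a fitted effect of over 30% in size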; further: potency means the concentration at half of the fitted maximal effect; on activity change, negative = cytotoxicity: series mostly up to about 92 µM
# Procedure, shortened: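 VM7Luc4E2 cells (endogenous full-length ER-alpha, 4×ERE-luciferase) were held 5 days in phenol red-free medium with 10% charcoal-stripped FBS, plated, then given 10.0nM ICI-182,780 and compounds at 15 concentrations for 22hr at 37C; viability read by CellTiter-Fluor fluorescence.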
# [17] = target: Androgen receptor (Homo sapiens) (UniProt P10275); experiment: qHTS assay to identify small molecule agonists of the androgen receptor (AR) signaling pathway in the presence of an antagonist (AID 1259381; calls by dose curve; further: nearly all actives have a fitted effect of over 15% in size)
# Procedure, shortened: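 MDA-kb2 human breast carcinoma cells carrying an MMTV-luciferase reporter (AR- and GR-responsive) were treated with compounds at 15 concentrations plus 3.0uM final nilutamide for 16hr at 37C without CO2; luminescence was read after ONE-Glo addition.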
# [18] = target: Thyrotropin receptor (Homo sapiens) (UniProt P16473); experiment: qHTS assay to identify small molecule antagonists of the thyroid stimulating hormone receptor (TSHR) signaling pathway (AID 1259385; calls by dose curve; further: nearly all actives have a fitted effect of over 20% in size)
# Procedure, shortened: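 TSHR-HEK293 cells (800/well) plated 18 h, then compounds with Ro20-1724 and TSH at 1.5 ng/mL final, 30 min at room temperature. cAMP quantified by HTRF (cAMP-d2/anti-cAMP-cryptate, 1 h); 15 concentrations in triplicate.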
# Estrogen receptor (Homo sapiens), sequence (P03372 whole entry, looked up): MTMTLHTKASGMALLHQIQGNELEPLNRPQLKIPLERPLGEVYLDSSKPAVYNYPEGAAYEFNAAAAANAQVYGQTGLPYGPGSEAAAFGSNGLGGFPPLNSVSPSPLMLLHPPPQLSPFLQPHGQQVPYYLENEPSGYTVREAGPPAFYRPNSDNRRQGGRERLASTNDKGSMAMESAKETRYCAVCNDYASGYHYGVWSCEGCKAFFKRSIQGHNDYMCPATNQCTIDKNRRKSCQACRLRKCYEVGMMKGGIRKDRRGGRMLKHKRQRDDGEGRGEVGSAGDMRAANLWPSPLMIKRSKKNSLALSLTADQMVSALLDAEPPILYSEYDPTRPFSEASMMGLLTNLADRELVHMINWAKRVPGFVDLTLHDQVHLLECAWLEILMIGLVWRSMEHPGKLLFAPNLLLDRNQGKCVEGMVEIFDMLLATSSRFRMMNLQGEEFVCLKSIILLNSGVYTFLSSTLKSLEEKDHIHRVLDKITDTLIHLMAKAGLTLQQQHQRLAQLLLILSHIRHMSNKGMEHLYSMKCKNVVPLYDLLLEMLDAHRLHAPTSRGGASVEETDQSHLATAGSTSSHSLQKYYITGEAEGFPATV
# Progesterone receptor (Homo sapiens), sequence (P06401 whole entry, looked up): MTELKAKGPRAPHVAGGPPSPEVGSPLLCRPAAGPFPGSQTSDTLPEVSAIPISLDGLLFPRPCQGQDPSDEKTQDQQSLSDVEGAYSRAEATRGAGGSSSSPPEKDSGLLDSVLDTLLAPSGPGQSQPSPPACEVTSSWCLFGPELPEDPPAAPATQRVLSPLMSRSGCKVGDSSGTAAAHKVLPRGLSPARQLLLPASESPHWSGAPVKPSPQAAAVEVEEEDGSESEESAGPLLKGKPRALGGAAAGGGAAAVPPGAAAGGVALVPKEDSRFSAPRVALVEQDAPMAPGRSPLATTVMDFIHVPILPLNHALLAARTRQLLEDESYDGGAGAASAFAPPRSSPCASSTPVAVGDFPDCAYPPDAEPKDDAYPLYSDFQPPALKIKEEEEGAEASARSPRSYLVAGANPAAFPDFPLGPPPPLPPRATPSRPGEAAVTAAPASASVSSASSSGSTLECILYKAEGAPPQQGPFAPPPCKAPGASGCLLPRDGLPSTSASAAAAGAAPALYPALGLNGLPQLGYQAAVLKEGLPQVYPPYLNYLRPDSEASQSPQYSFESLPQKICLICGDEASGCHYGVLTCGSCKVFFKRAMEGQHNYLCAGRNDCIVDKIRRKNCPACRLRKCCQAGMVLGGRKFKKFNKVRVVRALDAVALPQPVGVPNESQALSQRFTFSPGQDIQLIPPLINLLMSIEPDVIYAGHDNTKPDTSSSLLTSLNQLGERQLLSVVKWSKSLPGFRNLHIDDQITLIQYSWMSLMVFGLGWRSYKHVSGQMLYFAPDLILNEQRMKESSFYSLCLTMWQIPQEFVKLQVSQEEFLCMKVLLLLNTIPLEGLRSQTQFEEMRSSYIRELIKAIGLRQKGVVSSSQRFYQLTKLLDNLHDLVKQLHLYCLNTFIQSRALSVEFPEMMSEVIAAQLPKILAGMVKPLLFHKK
# Thyrotropin-releasing hormone receptor (Homo sapiens), sequence (P34981 whole entry, looked up): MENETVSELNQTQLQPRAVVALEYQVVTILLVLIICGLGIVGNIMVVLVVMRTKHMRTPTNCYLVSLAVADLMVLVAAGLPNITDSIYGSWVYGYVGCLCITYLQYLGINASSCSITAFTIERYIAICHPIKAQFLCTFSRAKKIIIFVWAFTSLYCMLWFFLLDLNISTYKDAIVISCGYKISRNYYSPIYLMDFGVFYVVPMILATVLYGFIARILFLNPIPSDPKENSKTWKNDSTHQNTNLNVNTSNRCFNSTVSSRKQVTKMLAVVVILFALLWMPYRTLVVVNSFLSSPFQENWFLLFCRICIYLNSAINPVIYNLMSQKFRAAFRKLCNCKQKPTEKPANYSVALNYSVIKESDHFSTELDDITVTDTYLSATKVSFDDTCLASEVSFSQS
# Thyrotropin receptor (Homo sapiens), sequence (P16473 whole entry, looked up): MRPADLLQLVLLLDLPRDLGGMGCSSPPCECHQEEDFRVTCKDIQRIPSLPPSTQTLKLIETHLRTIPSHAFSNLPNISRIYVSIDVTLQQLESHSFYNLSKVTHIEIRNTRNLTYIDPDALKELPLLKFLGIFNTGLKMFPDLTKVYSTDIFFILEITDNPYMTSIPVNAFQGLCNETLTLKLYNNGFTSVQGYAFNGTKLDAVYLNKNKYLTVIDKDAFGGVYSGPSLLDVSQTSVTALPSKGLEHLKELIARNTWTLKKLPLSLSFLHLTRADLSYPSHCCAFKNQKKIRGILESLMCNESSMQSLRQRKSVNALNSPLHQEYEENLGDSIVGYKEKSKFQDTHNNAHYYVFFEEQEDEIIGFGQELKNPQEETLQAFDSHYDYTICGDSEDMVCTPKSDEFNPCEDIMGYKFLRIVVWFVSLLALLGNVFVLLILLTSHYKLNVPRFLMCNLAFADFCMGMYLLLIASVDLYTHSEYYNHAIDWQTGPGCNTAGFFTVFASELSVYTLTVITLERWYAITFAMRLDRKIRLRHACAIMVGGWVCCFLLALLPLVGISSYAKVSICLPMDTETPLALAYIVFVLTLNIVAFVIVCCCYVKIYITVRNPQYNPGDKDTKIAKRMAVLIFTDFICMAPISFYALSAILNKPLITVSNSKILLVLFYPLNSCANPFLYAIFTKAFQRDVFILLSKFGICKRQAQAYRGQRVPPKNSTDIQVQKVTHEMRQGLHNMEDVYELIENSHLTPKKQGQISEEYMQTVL
# Androgen receptor (Homo sapiens), sequence (P10275 whole entry, looked up): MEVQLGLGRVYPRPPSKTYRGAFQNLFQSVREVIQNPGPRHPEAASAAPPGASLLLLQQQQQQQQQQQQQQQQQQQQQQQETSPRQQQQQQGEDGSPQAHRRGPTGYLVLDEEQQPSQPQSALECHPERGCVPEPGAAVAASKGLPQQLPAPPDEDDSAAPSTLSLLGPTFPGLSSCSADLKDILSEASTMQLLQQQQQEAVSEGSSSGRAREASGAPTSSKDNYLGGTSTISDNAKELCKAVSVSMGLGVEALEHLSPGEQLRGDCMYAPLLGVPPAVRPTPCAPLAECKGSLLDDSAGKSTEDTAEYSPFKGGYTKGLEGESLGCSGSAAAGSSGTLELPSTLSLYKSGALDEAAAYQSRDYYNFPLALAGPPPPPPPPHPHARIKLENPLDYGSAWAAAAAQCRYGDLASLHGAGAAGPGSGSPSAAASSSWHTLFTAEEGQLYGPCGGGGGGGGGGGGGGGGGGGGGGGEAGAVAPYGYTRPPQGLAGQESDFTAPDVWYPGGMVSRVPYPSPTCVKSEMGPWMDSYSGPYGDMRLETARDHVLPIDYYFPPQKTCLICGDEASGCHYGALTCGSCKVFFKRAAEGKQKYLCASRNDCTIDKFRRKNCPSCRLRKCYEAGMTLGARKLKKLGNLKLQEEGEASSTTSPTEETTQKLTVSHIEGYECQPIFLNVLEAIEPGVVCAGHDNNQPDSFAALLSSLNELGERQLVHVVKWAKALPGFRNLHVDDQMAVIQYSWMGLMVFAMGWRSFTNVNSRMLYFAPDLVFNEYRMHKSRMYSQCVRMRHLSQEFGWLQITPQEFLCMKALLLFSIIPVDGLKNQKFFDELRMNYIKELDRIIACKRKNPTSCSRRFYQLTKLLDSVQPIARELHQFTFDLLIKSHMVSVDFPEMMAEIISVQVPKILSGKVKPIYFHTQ
smiles,measurement,setting,value
O=C=NCc1cccc(CN=C=O)c1,"activity change, negative = cytotoxicity",[1],-5.15% [at 19 µM]
same,"activity change, negative = cytotoxicity",[2],2.31% [at 19 µM]
same,"activity change, negative = cytotoxicity",[3],13% [at 19 µM]
same,activation,[4],0.099% [at 19 µM]
same,cAMP activity change,[5],-0.613% [at 18.9 µM]
same,activation,[6],-0.779% [at 19 µM]
same,"activity change, negative = inhibition",[7],0.417% [at 18.9 µM]
same,"activity change, negative = cytotoxicity",[8],-11.8% [at 18.9 µM]
same,"activity change, negative = cytotoxicity",[9],-1.39% [at 19 µM]
same,"viability change, negative = cytotoxic",[10],-4.21% [at 15.8 µM]
same,"activity change, negative = cytotoxicity",[11],-12.3% [at 15.8 µM]
same,activation,[12],3.26% [at 15.8 µM]
same,"activity, negative = inhibition",[13],1.76% [at 10.5 µM]
same,activation,[14],-0.119% [at 11.8 µM]
same,"activity change, negative = cytotoxicity",[15],4.21% [at 19 µM]
CC(C)(C)CC(C)(C)c1ccccc1O,Potency,[1],inactive
same,Potency,[2],43.5 µM (active)
same,Potency,[3],61.4 µM (active)
same,outcome,[5],inactive
same,Potency,[16],61.4 µM (active)
same,Potency,[10],31.1 µM (active)
same,Potency,[11],49.2 µM (active)
same,Potency,[15],70.8 µM (active)
COc1cccc(O)c1,Potency,[1],inactive
same,Potency,[2],inactive
same,Potency,[3],inactive
same,Potency,[4],inactive
same,Potency,[16],inactive
same,outcome,[6],inactive
same,Potency,[7],inactive
same,Potency,[9],inactive
same,Potency,[10],inactive
same,Potency,[11],inactive
same,Potency,[12],inactive
same,Potency,[13],inactive
same,Potency,[14],inactive
same,Potency,[15],inactive
O=C(Nc1ccc(Cl)c(Cl)c1)c1cc(Cl)cc(Cl)c1O,Potency,[1],6.86 µM (active)
same,Potency,[2],21.7 µM (active)
same,Potency,[3],19.3 µM (active)
same,Potency,[4],inactive
same,Potency,[16],7.7 µM (active)
same,outcome,[6],inactive
same,Potency,[7],4.86 µM (active)
same,Potency,[10],19.5 µM (active)
same,Potency,[14],inactive
same,Potency,[15],4.86 µM (active)
CSc1ccc2c(c1)N(CCC1CCCCN1C)c1ccccc1S2 (stereo not given),Potency,[1],54.3 µM (active) and 29.8 µM (active)
same,Potency,[2],19.3 µM (active) and 18.8 µM (active)
same,Potency,[3],15.3 µM (active) and 13.3 µM (active)
same,Potency,[4],inactive
same,outcome,[5],inactive
same,Potency,[8],21.6 µM (active) and 23.7 µM (active)
same,Potency,[11],54.7 µM (active)
same,Potency,[12],inactive
same,Potency,[15],19.3 µM (active) and 26.6 µM (active)
C=CCCCCCCC=C,Potency,[1],inactive
same,Potency,[2],inactive
same,Potency,[3],inactive
same,Potency,[16],inactive
same,outcome,[6],inactive
same,Potency,[10],inactive
same,Potency,[11],inactive
same,Potency,[12],inactive
same,Potency,[13],inactive
same,Potency,[14],inactive
same,Potency,[15],inactive
Nc1cc(Cl)c([N+](=O)[O-])cc1O,Potency,[1],48.2 µM (active)
same,Potency,[2],inactive
same,Potency,[3],inactive
same,Potency,[4],inactive
same,outcome,[5],inactive
same,Potency,[16],54 µM (active)
same,outcome,[6],inactive
same,Potency,[8],inactive
same,Potency,[9],inactive
same,Potency,[10],inactive
same,Potency,[11],inactive
same,Potency,[12],inactive
same,Potency,[13],inactive
same,Potency,[14],inactive
CCCCCCCCCCCCCC[n+]1ccccc1,Potency,[1],3.06 µM (active)
same,Potency,[2],30.6 µM (active)
same,Potency,[3],61.1 µM (active)
same,Potency,[4],inactive
same,outcome,[5],inactive
same,Potency,[16],54.5 µM (active)
same,Potency,[10],54.9 µM (active)
same,Potency,[15],8.63 µM (active)
CCCN(CCc1cccs1)[C@H]1CCc2c(O)cccc2C1,Potency,[1],inactive
same,Potency,[17],inactive
same,Potency,[3],inactive
same,Potency,[4],inactive
same,outcome,[5],inactive
same,Potency,[18],inactive
same,Potency,[16],inactive
same,outcome,[6],inactive
same,Potency,[7],29.8 µM (active)
same,Potency,[8],inactive
same,Potency,[9],inactive
same,Potency,[10],inactive
same,Potency,[11],inactive
same,Potency,[12],inactive
same,Potency,[13],inactive
same,Potency,[14],inactive
CCO[Si](C)(C)OCC,Potency,[1],inactive
same,Potency,[2],inactive
same,Potency,[3],inactive
same,Potency,[4],inactive
same,outcome,[5],inactive
same,outcome,[6],inactive
same,Potency,[7],inactive
same,Potency,[8],inactive
same,Potency,[9],inactive
same,Potency,[10],inactive
same,Potency,[11],inactive
same,Potency,[12],inactive
same,Potency,[15],inactive
CC(C)(c1cc(Br)c(O)c(Br)c1)c1cc(Br)c(O)c(Br)c1,Potency,[1],inactive
same,Potency,[2],68.3 µM (active) and 68.4 µM (active)
same,Potency,[3],68.4 µM (active)
same,outcome,[5],inactive
same,Potency,[18],inactive
same,outcome,[6],inactive
same,Potency,[7],13.6 µM (active) and 17.2 µM (active)
same,Potency,[10],inactive
same,Potency,[11],inactive
same,Potency,[12],inactive
same,Potency,[13],33.8 µM (active)
same,Potency,[14],inactive
